Laboratory results published in PubChem BioAssay (NCI).
The panel holds about 83,000 compounds, 20% with a hit somewhere; the sample as a whole holds those more often.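 Results are percent growth after 48 hours of single-concentration exposure. 100 means growth as in untreated cells, lower positive values show inhibition; negative values down to -100 show cell death.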 Values without a mark were called inactive. Active and inactive are the calls of the source. How the source made its calls: active means growth percent below 10; inactive means the rest.

Legend:
Assay in all cases: NCI-60 one-dose screen, 48 h (100 = growth as untreated, 0 = no growth, -100 = all killed)
Conditions in all cases: 10 µM unless noted
T-47D breast = system: T-47D breast
BT-549 breast = system: BT-549 breast
SW-620 colon = system: SW-620 colon
MCF7 breast = system: MCF7 breast
HCT-116 colon = system: HCT-116 colon
HCC-2998 colon = system: HCC-2998 colon
KM12 colon = system: KM12 colon
MDA-MB-435 melanoma = system: MDA-MB-435 melanoma

For `Oc1c(CN2CCCC2)cc(COCc2ccc(Br)cc2)c2cccnc12`, the growth (T-47D breast) was -7.63% (active), the growth (BT-549 breast) was 14.9% and the growth (SW-620 colon) was 5.64% (active). For the same compound, the growth (MCF7 breast) was 11.7%, the growth (HCT-116 colon) was 1.8% (active) and the growth (HCC-2998 colon) was 21.5%. For the same compound, the growth (KM12 colon) was 20.6%.
With `COc1ccc(-c2nc(SCC(=O)Nc3nc(-c4ccccc4)cs3)[nH]c(=O)c2C#N)cc1` the growth (T-47D breast) was 84.3%, the growth (MDA-MB-435 melanoma) was 101% and the growth (SW-620 colon) was 97.4%. The growth (MCF7 breast) was 96.4%, the growth (HCT-116 colon) was 86% and the growth (HCC-2998 colon) was 87.5%. The growth (KM12 colon) was 108%.
For `Clc1cccc(Cl)c1/C=C/c1cc(/C=C/c2c(Cl)cccc2Cl)[nH]n1`, the growth (T-47D breast) was 57%, the growth (MDA-MB-435 melanoma) was -50% (active) and the growth (SW-620 colon) was 18.2%. The growth (MCF7 breast) was 20.9%, the growth (HCT-116 colon) was 15.5% and the growth (HCC-2998 colon) was 35.1%. It also gave a growth (KM12 colon) of 24.9%.
`COc1cc(C2CC(c3cc(OC)c(OCCCOc4ccc(-n5c(/C=C/c6ccccc6)nc6ccccc6c5=O)cc4)c(OC)c3)=NO2)cc(OC)c1OC` (centres undefined) showed a growth (T-47D breast) of 108%, a growth (MDA-MB-435 melanoma) of 110% and a growth (SW-620 colon) of 104%. For the same compound, the growth (MCF7 breast) was 97.4%, the growth (HCT-116 colon) was 106% and the growth (HCC-2998 colon) was 105%. The growth (KM12 colon) was 122%.
`COc1ccc(NC(=O)CSc2nnc(-c3cc(-c4ccc(S(N)(=O)=O)cc4)nc4ccccc34)n2-c2ccccc2)cc1` gave a growth (T-47D breast) of 58.2%, a growth (SW-620 colon) of 97.6% and a growth (MCF7 breast) of 78.8%. The growth (HCT-116 colon) was 73.9%, the growth (HCC-2998 colon) was 101% and the growth (KM12 colon) was 92.7%.
In the case of `CN(C)CC1C(=O)O[C@H]2[C@H]1CC/C(COC(=O)c1cc3ccccc3[nH]1)=C\CC[C@@]1(C)O[C@@H]21` (some centres undefined), the growth (T-47D breast) is reported as -76.6% (active), the growth (MDA-MB-435 melanoma) is reported as -38.2% (active) and the growth (SW-620 colon) is reported as -19.3% (active). For the same compound, the growth (MCF7 breast) was -41.8% (active), the growth (HCT-116 colon) was -83.3% (active) and the growth (HCC-2998 colon) was -82% (active). The growth (KM12 colon) was 6.93% (active).
For `CCc1ccccc1NC(=O)/C(C#N)=C/c1ccc(OC)cc1`, the growth (BT-549 breast) was 112%, the growth (MDA-MB-435 melanoma) was 110% and the growth (SW-620 colon) was 94.4%. The growth (MCF7 breast) was 106%, the growth (HCT-116 colon) was 89.1% and the growth (HCC-2998 colon) was 98.1%. It also gave a growth (KM12 colon) of 91.4%.
In the case of `O=C(CCCCCCSc1nc(-c2ccccc2)cc(-c2ccc(Cl)cc2)n1)NO`, the growth (T-47D breast) is reported as -13.7% (active), the growth (MDA-MB-435 melanoma) is reported as 19.4% and the growth (SW-620 colon) is reported as 11.9%. The growth (MCF7 breast) was 15.9%, the growth (HCT-116 colon) was 6.79% (active) and the growth (HCC-2998 colon) was 51.8%. It also gave a growth (KM12 colon) of 31.4%.
For `Cc1nn(-c2ccccc2)c2nc3c(c(-c4ccc(Cl)cc4)c12)CNC1(CCSCC1)N3`, the growth (T-47D breast) was 84.3%, the growth (MDA-MB-435 melanoma) was 99.8% and the growth (SW-620 colon) was 92.8%. The growth (MCF7 breast) was 93%, the growth (HCT-116 colon) was 90.7% and the growth (HCC-2998 colon) was 101%. For the same compound, the growth (KM12 colon) was 98.3%.
In the case of `N=C1CCC(=N)c2c1c(O)c1ccccc1c2O`, the growth (T-47D breast) is reported as 89.5%, the growth (MDA-MB-435 melanoma) is reported as 114% and the growth (SW-620 colon) is reported as 101%. The growth (MCF7 breast) was 138%, the growth (HCT-116 colon) was 101% and the growth (KM12 colon) was 96.8%.
With `O=C1C=C[C@]2(C[C@@H](c3cccc(C(F)(F)F)c3)O[C@@H](c3cccc(C(F)(F)F)c3)O2)O1` the growth (T-47D breast) was -49.6% (active), the growth (MDA-MB-435 melanoma) was -74.7% (active) and the growth (SW-620 colon) was -48.1% (active). The growth (MCF7 breast) was -7.92% (active), the growth (HCT-116 colon) was -70.6% (active) and the growth (HCC-2998 colon) was 18%. The growth (KM12 colon) was 6.02% (active).
With `Cc1cc(Cl)ccc1Nc1nc(C(F)(F)F)ccc1C(=O)N/N=C/c1ccc(N(C)C)cc1` the growth (T-47D breast) was 37%, the growth (SW-620 colon) was 15.9% and the growth (MCF7 breast) was 10.1%. For the same compound, the growth (HCT-116 colon) was 19.4%, the growth (HCC-2998 colon) was -37.3% (active) and the growth (KM12 colon) was 26.9%.
With `Cc1ccc(C(=NN=C(N)N)c2ccc(C)cc2)cc1` the growth (T-47D breast) was 20.3%, the growth (MDA-MB-435 melanoma) was -39% (active) and the growth (SW-620 colon) was 28.4%. The growth (MCF7 breast) was 2.04% (active), the growth (HCT-116 colon) was 2.81% (active) and the growth (KM12 colon) was 1.93% (active).
`CC1(C)CC(=O)CC2(C1)N=C(N)Nc1nc3ccccc3n12` (centres undefined) was tested, and the growth (T-47D breast) was 106%, the growth (MDA-MB-435 melanoma) was 104% and the growth (SW-620 colon) was 109%. The growth (MCF7 breast) was 89.4%, the growth (HCT-116 colon) was 96.8% and the growth (KM12 colon) was 108%.
Work on `CC1=C(SCCC(=O)OC(C[Se]C2=C(C)C(=O)c3ccccc3C2=O)C(=O)NCCCCCC(=O)OCc2ccccc2)C(=O)c2ccccc2C1=O` (centres undefined) yielded a growth (BT-549 breast) of 67.3%, a growth (MDA-MB-435 melanoma) of 25.1% and a growth (SW-620 colon) of 45.7%. For the same compound, the growth (MCF7 breast) was 28.2%, the growth (HCT-116 colon) was 4.77% (active) and the growth (HCC-2998 colon) was 32%. For the same compound, the growth (KM12 colon) was 19.8%.
In the case of `COc1cccc2c1C(=O)c1c(O)c3c(c(O)c1C2=O)CC(O)(/C(C)=N/NC(=O)CCCCC(=O)N/N=C(\C)C1(O)Cc2c(O)c4c(c(O)c2C(OC2CC(N)C(O)C(C)O2)C1)C(=O)c1c(OC)cccc1C4=O)CC3OC1CC(N)C(O)C(C)O1` (centres undefined), the growth (T-47D breast) is reported as -16.2% [5 µM] (active), the growth (MDA-MB-435 melanoma) is reported as -87.6% [5 µM] (active) and the growth (SW-620 colon) is reported as -32.3% [5 µM] (active). For the same compound, the growth (MCF7 breast) was 2.23% [5 µM] (active), the growth (HCT-116 colon) was -3.01% [5 µM] (active) and the growth (HCC-2998 colon) was -53.9% [5 µM] (active). For the same compound, the growth (KM12 colon) was -21.6% [5 µM] (active).
For `CC1OC(O[C@H]2/C=C/C=C/C=C/C=C/C=C/C=C/C=C/[C@H](C)[C@@H](O)[C@@H](C)[C@H](C)OC(=O)CC(O)CC(O)CCC(O)C(O)CC(O)C[C@]3(O)C[C@H](O)C(C(=O)O)C(C2)O3)C(O)[C@H](N)C1O` (some centres undefined), the growth (T-47D breast) was 54.3%, the growth (SW-620 colon) was -24.9% (active) and the growth (MCF7 breast) was 28.8%. The growth (HCT-116 colon) was -38.1% (active), the growth (HCC-2998 colon) was 53.5% and the growth (KM12 colon) was 41.6%.
`COc1ccc(NC(=O)CSc2nnc(-c3cc(-c4ccccc4)nc4ccccc34)n2-c2ccccc2)cc1` was tested, and the growth (T-47D breast) was 78.4%, the growth (MDA-MB-435 melanoma) was 99.2% and the growth (SW-620 colon) was 101%. The growth (MCF7 breast) was 89.1%, the growth (HCC-2998 colon) was 107% and the growth (KM12 colon) was 98.1%.
For `N/C(=N/N=C/c1ccccc1)N/N=C\c1ccccc1`, the growth (T-47D breast) was 37.6%, the growth (MDA-MB-435 melanoma) was -3.26% (active) and the growth (SW-620 colon) was 33.5%. It also gave a growth (MCF7 breast) of 31.6%, a growth (HCT-116 colon) of 35.9% and a growth (KM12 colon) of 35%.
With `COc1cccc(-c2nn(-c3ccccc3)cc2-c2ccnc(NCCCNC(=O)c3cccc(C(F)(F)F)c3)c2)c1` the growth (T-47D breast) was -19.6% (active), the growth (MDA-MB-435 melanoma) was 24.6% and the growth (SW-620 colon) was 33.2%. It also gave a growth (MCF7 breast) of 18.1%, a growth (HCT-116 colon) of 10.6% and a growth (HCC-2998 colon) of 21.7%. For the same compound, the growth (KM12 colon) was 23%.
In the case of `CCN(CC)S(=O)(=O)c1cccc(-c2ccc3c(NC(=O)C4CC4)n[nH]c3c2)c1`, the growth (BT-549 breast) is reported as 1.05% [6.25 µM] (active), the growth (MDA-MB-435 melanoma) is reported as 7.53% [6.25 µM] (active) and the growth (SW-620 colon) is reported as 26.1% [6.25 µM]. The growth (MCF7 breast) was 6.78% [6.25 µM] (active), the growth (HCT-116 colon) was 11.9% [6.25 µM] and the growth (HCC-2998 colon) was 43.9% [6.25 µM]. For the same compound, the growth (KM12 colon) was 12.6% [6.25 µM].
Work on `COc1ccc(-c2[nH]c(=S)n(C(CC3(C)NCC(=O)N3n3c(-c4ccccc4)cc(C)nc3=S)c3ccc(OC)cc3)c(=O)c2Br)cc1` (centres undefined) yielded a growth (T-47D breast) of 22.8%, a growth (MDA-MB-435 melanoma) of 57.4% and a growth (SW-620 colon) of 37.2%. It also gave a growth (MCF7 breast) of 16.5%, a growth (HCT-116 colon) of 21.8% and a growth (HCC-2998 colon) of 61.2%. For the same compound, the growth (KM12 colon) was 37%.
For `CCSC1=NC2C(N(CC)C(=O)N2CC)N1/N=C/C=C/c1ccccc1[N+](=O)[O-]` (centres undefined), the growth (T-47D breast) was 63.3%, the growth (MDA-MB-435 melanoma) was -37.4% (active) and the growth (SW-620 colon) was 16.7%. For the same compound, the growth (MCF7 breast) was 12.3%, the growth (HCT-116 colon) was 4.16% (active) and the growth (HCC-2998 colon) was 11%. It also gave a growth (KM12 colon) of 10.1%.
In the case of `C=CC(=O)Nc1cccc(Oc2nccc(Nc3nnc(C4CC4)s3)n2)c1`, the growth (BT-549 breast) is reported as 101%, the growth (MDA-MB-435 melanoma) is reported as 99.5% and the growth (SW-620 colon) is reported as 93.3%. It also gave a growth (MCF7 breast) of 82%, a growth (HCT-116 colon) of 101% and a growth (HCC-2998 colon) of 102%. The growth (KM12 colon) was 97.5%.
In the case of `CN(C)c1ccc(-c2cc(-c3ccc(Nc4nc(Nc5ccc(Cl)cc5)nc(Nc5ccc(Cl)cc5)n4)cc3)no2)cc1`, the growth (T-47D breast) is reported as -4.43% (active), the growth (MDA-MB-435 melanoma) is reported as 9.44% (active) and the growth (SW-620 colon) is reported as 53.6%. For the same compound, the growth (MCF7 breast) was 13.4%, the growth (HCT-116 colon) was 31.3% and the growth (HCC-2998 colon) was -5.58% (active). The growth (KM12 colon) was 28.5%.
For `S=C(Cc1ccc2c(c1)CCCC2)N1CCOCC1`, the growth (T-47D breast) was 80.2%, the growth (SW-620 colon) was 114% and the growth (MCF7 breast) was 94.3%. The growth (HCT-116 colon) was 87.6%, the growth (HCC-2998 colon) was 98% and the growth (KM12 colon) was 106%.
`CC(C)=C[C@@H]1c2c(c3ccccc3n(C)c2=O)O[C@H]2c3c(c4ccccc4n(C)c3=O)OC(C)(C)[C@@H]12` showed a growth (T-47D breast) of 57.7%, a growth (SW-620 colon) of 89.9% and a growth (MCF7 breast) of 69.8%. The growth (HCT-116 colon) was 81.6%, the growth (HCC-2998 colon) was 82.7% and the growth (KM12 colon) was 89.1%.
